Most compounds without a hit are left out; they make up all but 2.2% or so of the library.
Abeta yeast res – restores growth of yeast expressing A-beta42 peptide. Potency, µM (titrated, usually from 46.1 µM), most hits filed as activators. AID 1347071. 410,000 tested, 0.063% active. yeast expressing A-beta42, growth rescue, OD600, 48 h; response scale: 0% DMSO, 100% iron-clioquinol control; also: nearly all actives have a fitted effect of over 55% in size
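Yeast growth medium received pinned compounds, then yeast cells expressing toxic A-beta were added; plates incubated at 30 C for 48 hr. Growth read as absorbance at 600 nm, normalized to DMSO and equimolar FeCl3 plus clioquinol controls.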
aSyn rescue – alpha-synuclein toxicity inhibition in yeast; Potency, µM (top dose mostly 46.1 µM), without a hit: top-dose growth rescue (activation), most hits filed as activators; Yeast expressing alpha-synuclein, growth rescue, BacTiter-Glo, 24 h; 370,000 tested, 0.14% active; AID 652106; also: % of control where 0% means no effect; nearly all actives have a fitted effect of over 65% in size
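Rescue of yeast growth: cells expressing toxic alpha-synuclein, induced in galactose at OD600 0.02, incubated with compound 24 h at 30 C. ATP luminescence quantified growth; inhibitors of toxicity appear as activators.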
TDP43 rescue – rescues yeast growth from TDP-43 toxicity | TDP-43 expressing yeast growth rescue, BacTiter-Glo, 24 h | Potency, µM (highest dose often 46.1 µM), for inactives: at the highest dose growth rescue (activation), actives largely listed as activators | 410,000 tested, 1.8% active | AID 652104; also: % of control where 0% means no effect; nearly all actives have a fitted effect of over 50% in size
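Yeast cells expressing TDP-43 under galactose induction are exposed to compounds for 24 hr at 30 deg C. BacTiter-Glo luminescence measures growth, so protective compounds score as activators.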
Mito fusion yeast – inhibitors of mitochondrial division or activators of mitochondrial fusion. S. cerevisiae fusion-defective mutant growth rescue, CellTiterGlo 48 h. Potency, µM (titrated, usually from 46.1 µM), inactives show top-dose growth rescue (activation), actives largely listed as activators. 320,000 tested, 0.23% active. AID 485298; also: % of control where 0% means no effect; nearly all actives have a fitted effect of over 45% in size
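Yeast fusion mutant, YPEG (non-fermentable carbon), compound, 48 h at 37C non-permissive; CellTiterGlo added, 10 min RT, luminescence read. Rescued growth = division inhibition.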
FUS suppressor – suppressors of FUS proteinopathy in yeast. S. cerevisiae FUS-expressing, growth rescue, OD600, 24 h. Potency, µM (series often up to 76.6 µM), most hits filed as activators. 390,000 tested, 0.24% active;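 also: plate controls were DMSO vehicle for no effect and reference control for full effect; nearly all actives have a fitted effect of over 55% in size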
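Restored growth of FUS-toxic S. cerevisiae, read as 600 nm absorbance after 24 h at 30C in galactose medium (starting OD 0.005). Controls CP55940 and DMSO.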
Starred values were filed as active, the others as inactive; ! = not confirmed by another sample. Calls follow the shape of the dose curve; as a rule, active = well fitted curve in the direction sought with a large enough effect; inconclusive = small, poorly fitted or top-dose-only effect, or another doubt; inactive = no such curve, though single readings can be large; an effect the other way counts as inactive or inconclusive. Potency is read from the fitted curve at half-maximal effect.

`Cc1cc(-c2nc3ccccc3s2)ccc1N` gave Abeta yeast res inactive, aSyn rescue -17% and TDP43 rescue 18µM*.
CCCCc1cc(=O)oc2c(C)c(OCC(=O)N3CCCC3)ccc12 was read as Abeta yeast res inactive, aSyn rescue 6%, TDP43 rescue 11% and Mito fusion yeast 10%.
`CCCCNC(=O)CSc1nc2cc3c(cc2c(=O)n1CCCC(=O)NCc1ccc(OC)cc1)OCO3` gave Abeta yeast res inactive, TDP43 rescue 12% and FUS suppressor inactive.
For CCOc1ccc(-c2cn(-c3ccc(OC)cc3)c(SC)n2)cc1 the results were Abeta yeast res inactive, aSyn rescue 7%, TDP43 rescue 13µM*, Mito fusion yeast 11% and FUS suppressor inactive.
COc1ccc(Cn2c(CNC(=O)Cc3ccc(OC)c(OC)c3)nc3cccnc32)cc1 was read as Abeta yeast res inactive, TDP43 rescue 4% and FUS suppressor inactive.
`COc1ccc2c(C)cc(=S)[nH]c2c1` gave Abeta yeast res inactive, aSyn rescue 2%, TDP43 rescue 13µM*, Mito fusion yeast 7% and FUS suppressor inactive.
`O=C(Nc1nc(-c2cccs2)cs1)C1CC(=O)N(c2ccc3c(c2)OCCO3)C1` (stereo not drawn) gave aSyn rescue 0%.
Screening Cc1nc(SCC(=O)N(C)Cc2ccco2)c2c(C)c(C)sc2n1 returned Abeta yeast res inactive, aSyn rescue 4%, TDP43 rescue 22µM*, Mito fusion yeast 14% and FUS suppressor inactive.
Screening Cc1ccc(NC(=O)Cn2ncn3c(cc4ccccc43)c2=O)c(C)c1 returned Abeta yeast res inactive, aSyn rescue 0%, TDP43 rescue 12%, Mito fusion yeast -1% and FUS suppressor 32µM*!.
`c1ccc(-c2nnc3sc(-c4csc5c4CCCC5)nn23)cc1` gave Abeta yeast res inactive, aSyn rescue 2%, TDP43 rescue 20µM* and Mito fusion yeast inconclusive.
Screening COc1ccc(C(=S)N2CCCC2)cc1Br returned Abeta yeast res inactive, aSyn rescue 11%, TDP43 rescue 11µM*, Mito fusion yeast -11% and FUS suppressor inactive.
For O=C(c1ccc(F)cc1)N1CCN(S(=O)(=O)c2ccc3c(c2)OCCO3)CC1 the results were Abeta yeast res inactive, aSyn rescue -1%, TDP43 rescue 9% and FUS suppressor inactive.
For CC(CC(=O)Nc1ccc2c(c1)c(=O)n(C)n2-c1ccccc1F)c1ccccc1 (stereo not drawn) the results were Abeta yeast res inactive, aSyn rescue -3%, TDP43 rescue 21% and FUS suppressor inactive.
`ONC(=Nc1ccccc1)c1ccc(Cl)cc1` gave Abeta yeast res inactive, aSyn rescue 8%, TDP43 rescue 13µM*, Mito fusion yeast -20% and FUS suppressor inactive.
For O=C(Oc1c(Cl)cc(Cl)c2cccnc12)c1cccc([N+](=O)[O-])c1 the results were Abeta yeast res inactive, aSyn rescue inconclusive, TDP43 rescue 2µM*, Mito fusion yeast 18% and FUS suppressor inactive.
For Cc1ccc(CSCC(=O)N2CCN(c3cc(Cl)ccc3C)CC2)cc1 the results were Abeta yeast res inactive, TDP43 rescue 18µM* and FUS suppressor inactive.
`O=c1c2c3c(sc2n(Cc2ccccc2F)c(=O)n1-c1ccc(Cl)cc1)CCCC3` gave Abeta yeast res inactive, TDP43 rescue 19% and FUS suppressor inactive.
For Cc1ccccc1C(=O)OCC(=O)NCC1COc2ccccc2O1 (stereo not drawn) the results were Abeta yeast res inactive, aSyn rescue 14%, TDP43 rescue 14µM* and Mito fusion yeast 28%.
`O=C(NC(=S)Nc1cccc(C(F)(F)F)c1)c1ccc2nonc2c1` gave Abeta yeast res inactive, aSyn rescue -19%, TDP43 rescue 11µM*, Mito fusion yeast 1% and FUS suppressor inactive.
For CCc1c(C)sc(NC(=O)c2cc(-c3cccc(Cl)c3)on2)c1C#N the results were Abeta yeast res inactive, TDP43 rescue -5% and FUS suppressor inactive.
`CCOc1ccccc1C(=O)N(Cc1ccc(N(C)C)cc1)CC1CCCO1` (stereo not drawn) gave Abeta yeast res inactive, TDP43 rescue 1% and FUS suppressor inactive.
CCN(CC)CCCNC(=O)CSc1nc2nc(C)c(Cc3ccccc3C)c(C)n2n1 was read as Abeta yeast res inactive, TDP43 rescue 6% and FUS suppressor inactive.
For CC(=O)Nc1nc(COc2ccc3ccccc3c2)cs1 the results were Abeta yeast res inactive, TDP43 rescue 7.1µM*, Mito fusion yeast 1% and FUS suppressor inactive.
CN1CCc2nc3sc(C(=O)Nc4ccccc4OC(F)(F)F)c(N)c3cc2C1 was read as Abeta yeast res inactive, TDP43 rescue 18µM* and FUS suppressor inconclusive.
C=CCNC(=O)N1CCN(Cc2nc3ccccc3c(=O)[nH]2)CC1 was read as FUS suppressor inactive.
CCCN(CC1CC1)C(=S)Nc1ccc(C(C)=O)cc1 was read as Abeta yeast res inactive, aSyn rescue 7%, TDP43 rescue 17%, Mito fusion yeast 14% and FUS suppressor inactive.
`CC(=O)c1ccc(NC(=O)CCc2c(C)nc3cc(-c4ccc(Cl)cc4)nn3c2C)cc1` gave Abeta yeast res inactive, TDP43 rescue 1% and FUS suppressor inactive.
For CC1Cc2[nH]c(=S)[nH]c(=O)c2C(C)O1 (stereo not drawn) the results were Abeta yeast res inactive, aSyn rescue -11%, TDP43 rescue 15% and FUS suppressor inactive.
Screening O=C(NCCc1ccc(F)cc1)c1cc(=O)c2ccccc2o1 returned Abeta yeast res inactive, aSyn rescue 14%, TDP43 rescue 22µM*, Mito fusion yeast 9% and FUS suppressor inactive.
